# Screen size: about 5,500 compounds; about 2,000 (36%) were called active. Inconclusive results (about 18%) are left out. This is one part of the list. Unmarked numbers belong to inactive results. No stated cut-off is given here; in the data, active means normalized growth mostly below about 0.91 (no sharp cut-off); inconclusive means no clear call, values can overlap the other calls; inactive means mostly above about 0.92.
# Test: chemical genetic growth profiling, strain panel (AID 1159580);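 further: tested at 20 µM; growth read once vehicle control cultures reached saturation at 30 °C; 1 = growth at the plate median or of vehicle wells; lower values mean less growth of the strain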
# Conditions: S. cerevisiae deletion strains, growth OD
# [1] = locus YDR150W, strain NUM1, hits give low values
# [2] = locus YGR078C, strain PAC10, hits give low values
# [3] = locus YGR229C, strain SMI1, hits give low values
# [4] = locus YMR263W, strain SAP30, hits give low values
# [5] = locus YNL322C, strain KRE1, hits give low values
# [6] = locus YPL241C, strain CIN2, hits give low values
# [7] = locus YHR030C, strain SLT2, hits give low values
# [8] = locus YHR079C, strain IRE1, hits give low values
# [9] = locus YJL095W, strain BCK1, hits give low values
# [10] = locus YJR066W, strain TOR1, hits give low values
# [11] = locus YLR113W, strain HOG1, hits give low values
# [12] = locus YNL183C, strain NPR1, hits give low values
# [13] = locus YOR231W, strain MKK1, hits give low values
# [14] = locus YPL256C, strain CLN2, hits give low values
# [15] = locus YAL013W, strain DEP1, hits give low values
# [16] = locus YBR229C, strain ROT2, hits give low values
# [17] = locus YDL101C, strain DUN1, hits give low values
# [18] = locus YDL134C, strain PPH21, hits give low values
# [19] = locus YEL061C, strain CIN8, hits give low values
# [20] = locus YHR087W, strain rtc3, hits give low values
# [21] = locus YJL187C, strain SWE1, hits give low values
# [22] = locus YJR043C, strain POL32, hits give low values
# [23] = locus YJR075W, strain HOC1, hits give low values
# [24] = locus YKL190W, strain CNB1, hits give low values
# [25] = locus YLR039C, strain RIC1, hits give low values
# [26] = locus YLR058C, strain SHM2 (second series), hits give low values
# [27] = locus YLR085C, strain ARP6, hits give low values
# [28] = locus YLR262C, strain YPT6, hits give low values
# [29] = locus YML094W, strain GIM5, hits give low values
# [30] = locus YMR219W, strain ESC1, hits give low values
# [31] = locus YMR307W, strain GAS1, hits give low values
# [32] = locus YNL153C, strain GIM3, hits give low values
# [33] = locus YNL298W, strain CLA4 (second series), hits give low values
# [34] = locus YNR030W, strain Alg12, hits give low values
# [35] = locus YOL006C, strain TOP1, hits give low values
# [36] = locus YPL055C, strain LGE1, hits give low values
# [37] = locus YPR135W, strain CTF4, hits give low values
compound,measurement,setting,value
Fc1ccc(CN(C2=NCCN2)c2c(Cl)cccc2Cl)cc1,normalized growth,"locus YAL040C, strain CLN3, hits give low values",0.945
same,normalized growth,"locus YCL061C, strain MRC1 (second series), hits give low values",1.01
same,normalized growth,[1],1.06
same,normalized growth,"locus YDR363W, strain ESC2, hits give low values",1.02
same,normalized growth,"locus YER002W, strain NOP16, hits give low values",1.02
same,normalized growth,[2],0.984
same,normalized growth,[3],1.01
same,normalized growth,[4],0.995
same,normalized growth,"locus YNL128W, strain TEP1, hits give low values",1.1
same,normalized growth,"locus YNL175C, strain NOP13, hits give low values",1.01
same,normalized growth,"locus YNL197C, strain WHI3, hits give low values",1
same,normalized growth,"locus YNL224C, strain SQS1, hits give low values",1.01
same,normalized growth,[5],1
same,normalized growth,"locus YOR083W, strain WHI5 (second series), hits give low values",1.05
same,normalized growth,[6],0.997
CC(C)(CO)[C@@H](O)C(=O)NCCC(=O)O,normalized growth,[7],1.06
same,normalized growth,[8],1.04
same,normalized growth,[9],1.03
same,normalized growth,[10],0.964
same,normalized growth,[11],1.05
same,normalized growth,[12],0.999
same,normalized growth,[13],1.09
same,normalized growth,[14],1.09
O=C(O)C12CC3CC(CC(Br)(C3)C1)C2,normalized growth,[15],1
same,normalized growth,[16],0.972
same,normalized growth,[17],0.984
same,normalized growth,[18],1.02
same,normalized growth,[1],0.982
same,normalized growth,[19],0.987
same,normalized growth,[2],0.99
same,normalized growth,[3],1.01
same,normalized growth,[7],1.06
same,normalized growth,[20],0.988
same,normalized growth,[21],0.945
same,normalized growth,[22],1.01
same,normalized growth,[23],0.996
same,normalized growth,[24],1.01
same,normalized growth,[25],1.04
same,normalized growth,[26],1
same,normalized growth,[27],0.963
same,normalized growth,[28],1.1
same,normalized growth,[29],0.991
same,normalized growth,[30],0.998
same,normalized growth,[4],0.993
same,normalized growth,[31],0.997
same,normalized growth,[32],0.994
same,normalized growth,[33],0.992
same,normalized growth,[5],0.993
same,normalized growth,[34],0.997
same,normalized growth,[35],1.05
same,normalized growth,[36],0.976
same,normalized growth,[6],0.994
same,normalized growth,[37],1.14
N#CC(C#N)=NNc1ccc(C(F)(F)F)cc1,normalized growth,"locus YAR019C, strain CDC15, hits give low values",0.135 (active)
same,normalized growth,"locus YBL105C, strain PKC1, hits give low values",0.148 (active)
same,normalized growth,"locus YBR135W, strain CKS1, hits give low values",0.135 (active)
same,normalized growth,"locus YBR136W, strain MEC1, hits give low values",0.147 (active)
same,normalized growth,"locus YBR160W, strain CDC28, hits give low values",0.168 (active)
same,normalized growth,"locus YDL017W, strain CDC7, hits give low values",0.178 (active)
same,normalized growth,"locus YDL028C, strain MPS1, hits give low values",0.311 (active)
same,normalized growth,[17],0.124 (active)
same,normalized growth,"locus YDL108W, strain KIN28, hits give low values",0.152 (active)
same,normalized growth,"locus YDL132W, strain cdc53, hits give low values",0.126 (active)
same,normalized growth,"locus YDL214C, strain PRR2, hits give low values",0.131 (active)
same,normalized growth,"locus YDR052C, strain DBF4, hits give low values",0.255 (active)
same,normalized growth,"locus YDR054C, strain cdc34, hits give low values",0.138 (active)
same,normalized growth,"locus YDR226W, strain ADK1, hits give low values",0.178 (active)
same,normalized growth,"locus YDR477W, strain SNF1, hits give low values",0.116 (active)
same,normalized growth,"locus YER123W, strain YCK3, hits give low values",0.116 (active)
same,normalized growth,"locus YER133W, strain GLC7, hits give low values",0.11 (active)
same,normalized growth,"locus YFL009W, strain cdc4, hits give low values",0.132 (active)
same,normalized growth,"locus YFL029C, strain CAK1, hits give low values",0.138 (active)
same,normalized growth,"locus YFR003C, strain YPI1, hits give low values",0.339 (active)
same,normalized growth,"locus YFR019W, strain FAB1, hits give low values",0.12 (active)
same,normalized growth,"locus YFR028C, strain CDC14, hits give low values",0.144 (active)
same,normalized growth,"locus YGR040W, strain KSS1, hits give low values",0.113 (active)
same,normalized growth,"locus YGR052W, strain FMP48, hits give low values",0.129 (active)
same,normalized growth,"locus YGR092W, strain DBF2, hits give low values",0.105 (active)
same,normalized growth,[7],0.144 (active)
same,normalized growth,[8],0.155 (active)
same,normalized growth,"locus YHR082C, strain KSP1, hits give low values",0.169 (active)
same,normalized growth,"locus YHR205W, strain SCH9, hits give low values",0.0194 (active)
same,normalized growth,"locus YIL147C, strain SLN1, hits give low values",0.397 (active)
same,normalized growth,[9],0.116 (active)
same,normalized growth,"locus YJL128C, strain PBS2, hits give low values",0.149 (active)
same,normalized growth,"locus YJL157C, strain FAR1, hits give low values",0.106 (active)
same,normalized growth,"locus YJR016C, strain ILV3, hits give low values",0.13 (active)
same,normalized growth,"locus YJR066W, strain TOR1 (second series), hits give low values",0.116 (active)
same,normalized growth,[10],0.146 (active)
same,normalized growth,"locus YKL048C, strain ELM1, hits give low values",0.134 (active)
same,normalized growth,"locus YKL067W, strain YNK1, hits give low values",0.113 (active)
same,normalized growth,"locus YKL101W, strain HSL1, hits give low values",0.112 (active)
same,normalized growth,"locus YKL193C, strain SDS22, hits give low values",0.118 (active)
same,normalized growth,"locus YKL203C, strain TOR2, hits give low values",0.132 (active)
same,normalized growth,[11],0.166 (active)
same,normalized growth,"locus YLR133W, strain CKI1, hits give low values",0.109 (active)
same,normalized growth,"locus YLR403W, strain SFP1, hits give low values",0.0217 (active)
same,normalized growth,"locus YML070W, strain DAK1, hits give low values",0.106 (active)
same,normalized growth,"locus YMR001C, strain CDC5, hits give low values",0.133 (active)
same,normalized growth,"locus YMR205C, strain PFK2 (second series), hits give low values",0.104 (active)
same,normalized growth,"locus YMR277W, strain FCP1, hits give low values",0.119 (active)
same,normalized growth,"locus YNL006W, strain LST8, hits give low values",0.194 (active)
same,normalized growth,"locus YNL020C, strain ARK1, hits give low values",0.128 (active)
same,normalized growth,"locus YNL161W, strain CBK1, hits give low values",0.137 (active)
same,normalized growth,[12],0.141 (active)
same,normalized growth,"locus YNL207W, strain RIO2, hits give low values",0.155 (active)
same,normalized growth,"locus YNL222W, strain SSU72, hits give low values",0.131 (active)
same,normalized growth,"locus YNL307C, strain MCK1 (second series), hits give low values",0.133 (active)
same,normalized growth,"locus YOL078W, strain AVO1, hits give low values",0.117 (active)
same,normalized growth,"locus YOL136C, strain PFK27, hits give low values",0.111 (active)
same,normalized growth,"locus YOR061W, strain CKA2, hits give low values",0.108 (active)
same,normalized growth,"locus YOR119C, strain RIO1, hits give low values",0.119 (active)
same,normalized growth,[13],0.126 (active)
same,normalized growth,"locus YOR329C, strain SCD5, hits give low values",0.187 (active)
same,normalized growth,"locus YPL031C, strain PHO85, hits give low values",0.116 (active)
same,normalized growth,"locus YPL153C, strain RAD53, hits give low values",0.107 (active)
same,normalized growth,"locus YPL204W, strain HRR25, hits give low values",0.115 (active)
same,normalized growth,"locus YPL209C, strain IPL1, hits give low values",0.135 (active)
same,normalized growth,[14],0.179 (active)
same,normalized growth,"locus YPR025C, strain CCL1, hits give low values",0.154 (active)
same,normalized growth,"locus YPR106W, strain ISR1, hits give low values",0.116 (active)
same,normalized growth,"locus YPR111W, strain DBF20, hits give low values",0.122 (active)
same,normalized growth,"strain NNK1, hits give low values",0.124 (active)
same,normalized growth,"strain TSCII, hits give low values",0.137 (active)
N#CC(C#N)=CNc1cc(C(F)(F)F)ccc1N1CCCCC1,normalized growth,[15],0.995
same,normalized growth,[16],1
same,normalized growth,[17],0.991
same,normalized growth,[18],0.997
same,normalized growth,[1],0.973
same,normalized growth,[19],1
same,normalized growth,[2],0.987
same,normalized growth,[3],1
same,normalized growth,[7],0.936
same,normalized growth,[20],1.01
same,normalized growth,[21],1
same,normalized growth,[22],1
same,normalized growth,[23],0.966
same,normalized growth,[24],1
same,normalized growth,[25],0.997
same,normalized growth,[26],1
same,normalized growth,[27],0.96
same,normalized growth,[28],1.04
same,normalized growth,[29],0.989
same,normalized growth,[30],1
same,normalized growth,[4],0.986
same,normalized growth,[31],0.909
same,normalized growth,[32],1.01
same,normalized growth,[33],1
same,normalized growth,[5],0.992
same,normalized growth,[34],1.01
same,normalized growth,[35],1.01
same,normalized growth,[36],0.989
same,normalized growth,[6],0.996
same,normalized growth,[37],0.915
CC(=O)CC(C)=Nc1ccc(C(F)(F)F)cc1,normalized growth,[15],0.989
same,normalized growth,[16],0.991
same,normalized growth,[17],0.994
same,normalized growth,[18],1.03
same,normalized growth,[1],0.908
same,normalized growth,[19],1.01
same,normalized growth,[2],0.981
same,normalized growth,[3],1.02
same,normalized growth,[7],1.08
same,normalized growth,[20],0.971
same,normalized growth,[21],0.995
same,normalized growth,[22],1.01
same,normalized growth,[23],1.05
same,normalized growth,[25],1.05
same,normalized growth,[26],1
same,normalized growth,[27],1.03
same,normalized growth,[28],1.04
same,normalized growth,[29],0.993
same,normalized growth,[30],1
same,normalized growth,[4],1.05
same,normalized growth,[32],0.985
same,normalized growth,[33],1.05
same,normalized growth,[5],1
same,normalized growth,[34],1.02
same,normalized growth,[36],0.939
same,normalized growth,[6],1.08
same,normalized growth,[37],0.969
